High-throughput results (PubChem BioAssay)
Pf growth 48h: P. falciparum growth inhibition at 48 hours (one generation); P. falciparum luciferase growth in erythrocytes, 48 h; Potency, µM (doses to about 28.7 µM), inactives show top-dose activity change, negative = inhibition, actives largely listed as inhibitors; 310,000 compounds, 5.9% hits; further: potency means the concentration at half of the fitted maximal effect; on the % scale 0 is the no-effect control and ±100 the full control effect
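Parasite viability was followed by luminescence of a genomically integrated firefly luciferase. Cultures held 0.1% parasitemia at 2% hematocrit (final), incubated under 5% CO2 at 37 C.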
CHX counter: affects cycloheximide protein synthesis inhibition readout, counter-screen | 300,000 compounds, 12% hits | cell reporter, cycloheximide protein synthesis inhibition counterscreen | AID 2314 | max response, %; in the data active means max response mostly above about 13%, no sharp cut-off; inactive means mostly below about 14%; further: read at 38.3 µM for the half of the compounds with a filed dose; 0% is about no effect
Pf growth 96h: P. falciparum growth inhibition at 96 hour, primary screen for plastid delayed-death inhibitors. P. falciparum luciferase reporter growth, 96 h. Potency, µM (doses to about 28.7 µM), inactives show top-dose activity change, negative = inhibition, hits mostly inhibitors. 320,000 compounds, 6.9% hits; further: potency means the concentration at half of the fitted maximal effect; on the % scale 0 is the no-effect control and ±100 the full control effect
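Plates of compound plus infected erythrocytes (2% hematocrit, 0.05% parasitemia final) incubate 96 hours, 37 C, 5% CO2. Detection reagent added; reduced luminescence from the parasites' luciferase reporter flags inhibition.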
Shiga inhibitor: Shiga toxin inhibition | Vero cells, Shiga toxin protein synthesis inhibition reporter | inhibition, % at 38.7 µM | 290,000 compounds, 9.2% hits; in the data active means inhibition mostly above about 28%, no sharp cut-off; inactive means mostly below about 43%; further: 0% is about no effect
NS1 inh: influenza NS1 inhibition; Potency, µM (series often up to 46.1 µM), for inactives: top-dose activity, positive = more growth; 270,000 compounds, 0.4% hits; calls by dose curve; further: potency means the concentration at half of the fitted maximal effect; actives are rising curves; nearly all actives have a fitted effect of over 50% in size
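In this qHTS, NS1 from influenza A is expressed in budding yeast, where it slows growth. Cells are switched from glucose to 2% galactose medium (pH 6.0, -URA), treated with compound, and growth recovery is read at OD600.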
* hit, by the source's call. Shown are actives, neighbours in structure and some others; about 21% of the full set was active somewhere. Unless noted, the call rests on the fitted dose curve; in most records, active means well fitted inhibition curve with a large enough effect; inconclusive means small, poorly fitted or top-dose-only effect, or another doubt; inactive means no such curve, though single readings can be large or run the other way.

`O=C(Nc1ccc(OC(F)(F)F)cc1)c1cnc2n(c1=O)CCS2` gave Pf growth 48h 73%, CHX counter 16*, Pf growth 96h 37%, Shiga inhibitor 21 and NS1 inh -31%.
C#CCOCCOCCOCCNc1nc(N2CCN(C(=O)CCCCCCCCCCNC(=O)[C@@H](CCSC)n3cc(CCO)nn3)CC2)nc(N2CCN(C(=O)CCCCCCCCCCNC(=O)[C@H](CCCN=C(N)N)n3cc(C[C@@H](C)CC)nn3)CC2)n1 was read as Pf growth 48h 3.3µM* and Pf growth 96h 1.2µM*.
Screening CC(=O)Nc1ccccc1-c1nnc(SCc2ccccc2Cl)[nH]c1=O returned CHX counter -3, Pf growth 96h 9%, Shiga inhibitor 35 and NS1 inh 2%.
O=C(NCc1ccccc1)c1nc2ccccc2s1 was read as Pf growth 48h inconclusive, CHX counter 23*, Pf growth 96h 111% and Shiga inhibitor 37.
COC(=O)c1[nH]c2cccc(C)c2c1NC(=O)CN1CCN(C(=O)c2ccco2)CC1 was read as Pf growth 48h inconclusive, CHX counter -7, Pf growth 96h 12µM*, Shiga inhibitor 16 and NS1 inh 8%.
For Cn1c(=O)[nH]c(=O)c2c1nc(NCCN)n2CCOc1ccccc1 the results were Pf growth 48h -15%, CHX counter -1, Pf growth 96h inconclusive and NS1 inh inconclusive.
Cc1csc2nc(O)c(C(=O)NCCCN3CCCC3=O)c(=O)n12 was read as Pf growth 48h -21% and Pf growth 96h -8%.
Screening Cc1ccc(CSCC(=O)NCc2ccco2)cc1 returned Pf growth 48h inconclusive, CHX counter 11, Pf growth 96h inconclusive and Shiga inhibitor 25.
For COc1ccc(/C=C/C(=O)NC(=S)N2CCN(c3ccccc3OC)CC2)cc1 the results were Pf growth 48h -11%, CHX counter 20*, Pf growth 96h -24%, Shiga inhibitor 22 and NS1 inh 11%.
`Cc1cc(C)c2c(n1)nn1c(N3CCN(Cc4ccccc4)CC3)cc(C)nc21` gave Pf growth 48h -16%, CHX counter -4, Shiga inhibitor 16 and NS1 inh 1%.
For COc1ccc(-c2ccc3c(N)c(C(=O)Nc4cccc(C)c4)sc3n2)cc1 the results were CHX counter 43* and Shiga inhibitor 17.
For COCCCNC(=S)NNC(=O)c1cc(C2CC2)nc2ccccc12 the results were Pf growth 48h inconclusive, CHX counter 2, Pf growth 96h -35%, Shiga inhibitor -14 and NS1 inh 0%.
O=C(NS(=O)(=O)c1ccccc1)c1cccc(Br)c1 was read as Pf growth 48h 2%, CHX counter -2, Pf growth 96h inconclusive, Shiga inhibitor 15 and NS1 inh -2%.
`COc1ccc(OCC(=O)Nc2ccccc2OC(F)F)cc1` gave Pf growth 48h -14%, CHX counter 9.6*, Shiga inhibitor 8 and NS1 inh -35%.
Screening Cc1ccc(C(=O)n2c(=S)nc3ccccn32)cc1 returned CHX counter 49*, Pf growth 96h 251%, Shiga inhibitor 54* and NS1 inh -3%.
O=C(O)c1nn(CC(=O)N2CCN(c3ncc(C(F)(F)F)cc3Cl)CC2)c(=O)c2ccccc12 was read as Pf growth 48h -4%, CHX counter -1, Pf growth 96h 29%, Shiga inhibitor -2 and NS1 inh 28%.
Screening COc1ccc(CCNC(=O)C(=O)NCc2ccccn2)cc1 returned Pf growth 48h 17%, CHX counter 7, Pf growth 96h inconclusive, Shiga inhibitor 39 and NS1 inh -5%.
For O=C(CNC(=O)c1ccc(Cl)cc1Cl)OCC(=O)N1CCCC1 the results were Pf growth 48h 11% and Pf growth 96h 7%.
For COc1cccc(C(=O)Nc2ccc3nc(N4CCN(c5ncccn5)CC4)cc(C)c3c2)c1OC the results were Pf growth 48h inconclusive, CHX counter 14*, Pf growth 96h inconclusive, Shiga inhibitor -2 and NS1 inh -23%.
`Cc1cc(C(F)F)n2nc(C(=O)Nc3cccc(S(=O)(=O)N4CCOCC4)c3)nc2n1` gave Pf growth 48h inconclusive, CHX counter -4, Pf growth 96h 62%, Shiga inhibitor -2 and NS1 inh -3%.
For CCN(CC)S(=O)(=O)c1ccc(N2CCCC2)c(NS(=O)(=O)c2ccccc2)c1 the results were Pf growth 48h inconclusive, CHX counter -4, Pf growth 96h inconclusive, Shiga inhibitor -13 and NS1 inh 8%.
Screening C#CCOCCOCCOCCNc1nc(N2CCN(C(=O)CCCCCCCCCCNC(=O)[C@H](CCCCN)n3cc(CCO)nn3)CC2)nc(N2CCN(C(=O)CCCCCCCCCCNC(=O)[C@H](CCCCN)n3cc(C[C@@H](C)CC)nn3)CC2)n1 returned Pf growth 48h 7.4µM* and Pf growth 96h inconclusive.
For Cc1ccccc1NC(=O)CN(C)S(=O)(=O)c1ccc(-c2ccc(=O)[nH]n2)s1 the results were Pf growth 48h inconclusive, CHX counter 6, Pf growth 96h inconclusive, Shiga inhibitor -10 and NS1 inh 6%.
Screening Fc1cccc2sc(Nc3nc4c(F)cccc4s3)nc12 returned Pf growth 48h 72%, CHX counter 63*, Pf growth 96h inconclusive, Shiga inhibitor 38* and NS1 inh 16%.
Screening O=C(NC1CCCC1)c1cc2c(ccc3ccccc32)o1 returned CHX counter 44*, Pf growth 96h 7%, Shiga inhibitor 60* and NS1 inh -6%.
For CCC(=O)Nc1ccc(C(=O)CSc2nnc(-c3ccccc3F)n2C2CC2)cc1 the results were Pf growth 48h 2.6µM*, CHX counter 1, Pf growth 96h 2.9µM*, Shiga inhibitor -13 and NS1 inh 15%.
Screening O=C1CC[C@@H](O)CCN1CC[C@H](Sc1ccccc1)c1ccccc1 returned Pf growth 48h -20%, CHX counter -1, Pf growth 96h -16%, Shiga inhibitor 1 and NS1 inh -15%.
`C=C(C)CN(CC)c1nc(N)c(C#N)c(CC#N)c1C#N` gave Pf growth 48h inconclusive, CHX counter -2, Pf growth 96h inconclusive, Shiga inhibitor -12 and NS1 inh 14%.
For COC(=O)c1[nH]c(C)c(/C(O)=C2\C(=O)C(=O)N(CCN3CCOCC3)C2c2ccc(C)o2)c1C (centres undefined) the results were Pf growth 48h 0%, CHX counter 1, Pf growth 96h 0%, Shiga inhibitor 37 and NS1 inh 2%.
For O=C(/C=C/Nc1ccc(S(=O)(=O)Nc2cnc3ccccc3n2)cc1)c1ccccc1 the results were Pf growth 48h 15%, CHX counter 28*, Pf growth 96h inconclusive, Shiga inhibitor 61 and NS1 inh 0%.
For Cc1ccn2c(NC(=O)c3cccs3)c(-c3ccccc3)nc2c1 the results were Pf growth 48h 5%, CHX counter -3, Pf growth 96h inconclusive, Shiga inhibitor -6 and NS1 inh 2%.
`Cc1cccc(C(=O)N2CCCCCC2)c1` gave CHX counter -1, Pf growth 96h inconclusive, Shiga inhibitor -7 and NS1 inh -2%.
